Screens as filed in PubChem BioAssay.
An excerpt weighted towards active compounds, which were near 12% of everything screened.
BAZ2B block: blocks human BAZ2B. Potency, µM (top dose mostly 114 µM), for inactives: at the top dose activity change, negative = inhibition, most hits filed as inhibitors. 360,000 tested, 4.4% active. AlphaScreen BAZ2B-H3K14Ac peptide displacement. Q9UIF8; also: % is scaled to controls: 0 for no effect and ±100 for the full control effect; nearly all actives have a fitted effect of over 60% in size
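AlphaScreen displacement: compounds (up to 110uM) incubated 30 min at room temperature with a preformed 50 nM BAZ2B/50 nM biotinylated H3K14Ac peptide complex in PBS pH 7.4 with Tween-20. Donor and acceptor beads at 10 ug/mL final added, 20 min light-protected before reading.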
Sfp PPTase inh: blocks B. subtilis Sfp PPTase activity; Q9F4F7; Potency, µM, without a hit: largest response in the series, negative = inhibition, most hits filed as inhibitors; 310,000 tested, 3.5% active; Biochemical Sfp PPTase activity, qHTS;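 also: the enzyme is Sfp with the accession as filed and its product quenches rhodamine fluorescence; 0% = enzyme reaction without inhibitor and -100% = no enzyme wells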
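Sfp 15 nM + cpd, 15 min RT; start w/ rhodamine-CoA 5 uM, BHQ-2-YbbR 12.5 uM (final); 50 mM Hepes pH 7.6, 10 mM MgCl2, 0.01% NP-40, 0.01% BSA; read 525/598 nm at 0 and 30 min.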
L3MBTL1 inh: blocks human L3MBTL1 | 230,000 tested, 0.66% active | AlphaScreen L3MBTL1–H3K9me1 peptide binding | Potency, µM (top dose mostly 57.1 µM), inactives show top-dose activity, negative = inhibition, hits mostly inhibitors | Q9Y468; also: % is scaled to controls: 0 for no effect and ±100 for the full control effect; nearly all actives have a fitted effect of over 60% in size
Target sequence (Q9Y468 whole entry, looked up): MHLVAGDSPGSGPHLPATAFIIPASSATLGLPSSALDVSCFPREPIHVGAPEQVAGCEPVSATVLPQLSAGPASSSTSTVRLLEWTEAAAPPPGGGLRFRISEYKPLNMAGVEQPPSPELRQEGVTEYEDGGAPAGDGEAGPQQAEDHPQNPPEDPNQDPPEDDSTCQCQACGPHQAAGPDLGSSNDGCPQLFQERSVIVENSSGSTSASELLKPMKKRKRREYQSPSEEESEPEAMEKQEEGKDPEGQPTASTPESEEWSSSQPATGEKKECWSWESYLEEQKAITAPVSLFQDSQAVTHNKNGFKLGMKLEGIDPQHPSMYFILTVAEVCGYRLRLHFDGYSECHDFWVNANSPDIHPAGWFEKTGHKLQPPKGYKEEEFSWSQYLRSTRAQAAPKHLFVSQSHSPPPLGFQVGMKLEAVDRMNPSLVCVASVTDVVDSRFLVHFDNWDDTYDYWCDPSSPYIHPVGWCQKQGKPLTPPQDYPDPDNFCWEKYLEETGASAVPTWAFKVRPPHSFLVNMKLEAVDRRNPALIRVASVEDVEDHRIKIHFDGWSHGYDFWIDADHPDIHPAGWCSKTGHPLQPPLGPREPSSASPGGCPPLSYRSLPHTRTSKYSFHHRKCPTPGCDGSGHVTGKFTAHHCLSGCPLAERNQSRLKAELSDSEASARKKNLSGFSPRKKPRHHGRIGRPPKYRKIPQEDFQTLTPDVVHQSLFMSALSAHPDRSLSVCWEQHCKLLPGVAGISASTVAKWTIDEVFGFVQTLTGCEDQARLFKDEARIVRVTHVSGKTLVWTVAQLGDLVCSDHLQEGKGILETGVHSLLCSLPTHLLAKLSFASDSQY
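L3MBTL1 50 nM + b-AHA-H3(1-15)K9me1 75 nM, 30 min RT; compound added, 30 min RT; streptavidin donor/Ni-chelate acceptor beads 10 ug/mL each final, 30 min RT dark; AlphaScreen read.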
G9a block: G9a (human) methyltransferase inhibition | Q96KQ7 | G9a H3K9 monomethylation, AlphaScreen, 2 h | Potency, µM (series often up to 102 µM), without a hit: top-dose activity, negative = inhibition, hits mostly inhibitors | 350,000 tested, 8.8% active | AID 504332; also: % is scaled to controls: 0 for no effect and ±100 for the full control effect; nearly all actives have a fitted effect of over 75% in size
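Methyltransferase reactions run at room temperature for 2 h (20 nM enzyme, 500 nM biotin-H3K9 peptide, 20 uM SAM) after a 15 min compound preincubation; product detected by AlphaScreen beads and anti-H3K9me1 antibody.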
JMJD2A Tudor inh: blocks the human JMJD2A Tudor domain. O75164. AlphaScreen JMJD2A-Tudor / H3K4me3 peptide binding. Potency, µM (titrated, usually from 114 µM), without a hit: top-dose activity change, negative = inhibition, usual class: inhibitors. 390,000 tested, 4.4% active. AID 504339; also: % is scaled to controls: 0 for no effect and ±100 for the full control effect; nearly all actives have a fitted effect of over 50% in size
HP1b chromo inh: HP1-beta chromodomain-methylated histone interaction inhibition; P83916; AlphaScreen HP1-beta / biotin-H3K9me3 peptide binding; Potency, µM (highest dose often 114 µM), inactives show top-dose activity change, negative = inhibition, hits mostly inhibitors; 390,000 tested, 0.56% active; also: nearly all actives have a fitted effect of over 70% in size
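AlphaScreen: HP1-beta (50 nM) preformed 30 min with biotin-H3(1-18)K9me3 peptide (50 nM) in PBS pH 7.4, 0.01% Tween-20. Compound added for 30 min at RT, then streptavidin donor/nickel chelate acceptor beads (10 ug/mL) for 30 min.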
Starred values were filed as active, the others as inactive; ? = inconclusive; nt = not tested or not shown; ! = repeats disagree; [ ] = dose if it differs, or a comment. Calls follow the shape of the dose curve; as a rule, active = well fitted curve in the direction sought with a large enough effect; inconclusive = small, poorly fitted or top-dose-only effect, or another doubt; inactive = no such curve, though single readings can be large; an effect the other way counts as inactive or inconclusive. Potency is read from the fitted curve at half-maximal effect.

SMILES | BAZ2B block | Sfp PPTase inh | L3MBTL1 inh | G9a block | JMJD2A Tudor inh | HP1b chromo inh
COc1ccc(S(=O)(=O)CCC(=O)N2CCN(c3ccc([N+](=O)[O-])cc3)CC2)cc1 | -14%[57.1 µM] | 11% | nt | 17% | -23% | -2%
O=C1CCCC2=C1C(c1ccco1)Nc1ccc3ccccc3c12 (centres undefined) | 13µM* | 45µM* | 3.2µM* | 16µM* | 40µM* | 50µM*
CN(CC(=O)Nc1ccc(N2CCOCC2)cc1)C(=O)c1cc(S(=O)(=O)N(C)C)ccc1Cl | -19% | 11% | nt | ? | -17% | 4%
COc1ccc(NC2=C(c3ccc(OC)cc3)C(=O)c3ccccc32)cc1 | -29% | 1% | -10% | -10%[59 µM] | -23% | -3%
O=C(CSc1nc2ncc(Br)cc2[nH]1)c1cccc([N+](=O)[O-])c1 | -12% | 7% | -7% | 45µM* | -34% | 20%
C=CCn1c(SCC(=O)O)nnc1-c1ccc(C(C)(C)C)cc1 | -2% | 6% | 3% | 32µM* | 0% | 54%
CCN(CC)CCN1C(=O)/C(=C\c2ccc(Cl)c([N+](=O)[O-])c2)SC1=Nc1ccc(OC)cc1 | 10µM* | 45µM* | nt | 11µM* | 18µM* | 11µM*
O=[N+]([O-])c1nn(-c2ccc(Cl)cc2)n(O)c1=NCc1ccccc1Cl | ? | 12% | nt | ? | -30% | 8%
O=C(/C=C/c1ccc2c(c1)OCO2)c1ccc(O)cc1O | nt | nt | nt | nt | ? | -7%[57 µM]
COC(=O)c1cc2oc(C)cc2n1Cc1cccc(Cl)c1 | -39% | nt | nt | 14µM* | 17% | 18%
CCc1cccc(OCCCCNCCO)c1 | 56µM* | -10% | nt | 10µM* | -24%[11.4 µM] | 11%
Cc1cc(NC(=O)CS(=O)(=O)c2cn(Cc3cccc(F)c3)c3ccccc23)no1 | -35% | -10% | nt | 14µM* | -29% | 5%
COc1cc(C2CC(=O)Oc3c2c(=O)n(C)c2ccccc32)cc(OC)c1OC (centres undefined) | 50µM* | 13% | 1% | -8% | -19% | ?
Cc1ccc(-c2noc(-c3ccccc3C(=O)NCc3ccco3)n2)cc1 | -15% | 5% | 4% | 6% | -8% | 18%
Cc1ccc2c(=O)cc(C(=O)Nc3ccc(S(=O)(=O)N4CCCCC4)cc3)oc2c1 | -6% | nt | nt | -17%[59 µM] | -17% | 16%
Cc1cc(Br)ccc1NS(=O)(=O)c1c(C)[nH]c(=O)[nH]c1=O | -1% | -7% | nt | 45µM* | -12% | 25%
COc1cc2c(c(OC)c1OC)-c1c(cc(OC)c(OC)c1OC)CC(C)C(C)C2 (centres undefined) | nt | -22% | nt | nt | nt | nt
CCn1nnc2cc(C(=O)Nc3cccc(C)c3C)ccc21 | -1% | nt | nt | -1%[59 µM] | -13% | 12%
O=C(O)c1cc(N/N=C/c2ccc(N3CCOCC3)s2)ccc1Cl | 50µM* | 56µM* | 20µM* | 2.2µM* | 45µM* | ?
CCOC(=O)C(=NCCCN(C)C)NNc1cc(C(F)(F)F)ccc1Cl | -34% | -35% | nt | 40µM* | 45µM* | ?
Cc1cccc(NC(=O)CSc2nnc3c4ccccc4n(C)c3n2)c1 | 3% | nt | nt | 2%[59 µM] | 3% | 48%
Cc1cc2ccccc2nc1-c1ccccc1F | nt | nt | nt | nt | 11% | 64%
COc1ccc(S(=O)(=O)NCc2ccccn2)cc1NC(=O)c1ccc(Cl)cc1 | -7% | nt | -3% | -3% | 3.5µM* | -24%
COc1ccc([C@H]2/C=C\CN(Cc3ccc(N(C)C)cc3)[C@@H](C)C(=O)N2Cc2ccc(F)cc2)cc1 | nt | nt | nt | nt | 18µM* | ?
O=[N+]([O-])c1ccc(N=NNc2ccccc2)cc1 | 28µM* | -11% | nt | 22µM* | 25µM* | ?
Cn1c(=O)c(CCc2ccccc2)nc2cnc(N3CCNCC3)nc21 | nt | 0% | nt | 22%[12.7 µM] | nt | nt
